For assay [1], the target named is Oxysterols receptor LXR-beta (Homo sapiens) (UniProt P55055). As to the kind of experiment: ATG_LXRb_TRANS: Attagene TRANS-FACTORIAL HepG2 Assay for human Liver X Receptor beta (LXRb) (AID 2282981; active = hit-call score of the fitted dose curve at least 0.9, where 1 is the maximum). To be noted: HepG2 Attagene TRANS GAL4-LXRb reporter, mRNA. The procedure, abridged:
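Multiplexed reporter assay, HepG2, 24 h dosing. Fluorescence of labelled RT-PCR products after capillary electrophoresis gives transcript level; positive fitting direction relative to DMSO.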

Assay [2] can be described thus: ATG_M_06_TRANS: Attagene TRANS-FACTORIAL HepG2 Assay for M06 Transcription Factor (Internal Marker) (AID 2282983; active = hit-call score of the fitted dose curve at least 0.9, where 1 is the maximum). Particulars: HepG2 Attagene TRANS M06 internal marker reporter. The procedure, abridged: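 Read-out: fluorescent reporter cDNA fragments resolved by capillary electrophoresis after RT-PCR and HpaI cut. Source cells were HepG2 carrying transfected multi-reporter GAL4 constructs, dosed 24 h. Increase over DMSO control analysed.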

Assay [3] in a line: ATG_M_32_TRANS: Attagene TRANS-FACTORIAL HepG2 Assay for M32 Transcription Factor (Internal Marker) (AID 2282984; active = hit-call score of the fitted dose curve at least 0.9, where 1 is the maximum;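 note: transcript level of a background control reporter unit measured by RT-PCR and capillary electrophoresis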). Particulars: HepG2 Attagene TRANS M32 internal marker reporter. The procedure, abridged:
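Internal-marker readout from a multiplexed transcription reporter panel. HepG2 cells were transfected with GAL4-UAS reporter units, treated 24 hours, and reporter transcript levels determined by fluorescence after RT-PCR and capillary separation.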

Assay [4] addresses Nuclear receptor subfamily 4 group A member 2 (Homo sapiens) (UniProt P43354). As to the kind of experiment: ATG_NURR1_TRANS: Attagene TRANS-FACTORIAL HepG2 Assay for human Nuclear Receptor Related Protein 1 (NURR1) (AID 2282985; active = hit-call score of the fitted dose curve at least 0.9, where 1 is the maximum). Particulars: HepG2 Attagene TRANS reporter, mRNA readout. The procedure, abridged:
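Endpoint: reporter mRNA increase relative to DMSO. HepG2 cells transfected with reporter units, treated 24 h; RNA processed by RT-PCR, labelling, HpaI digestion and capillary electrophoresis.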

For assay [5], the target named is Transcriptional activator Myb (Homo sapiens) (UniProt P10242). Description: ATG_Myb_CIS: Attagene CIS-FACTORIAL HepG2 Assay for human Myeloblastosis (Myb) Proto-Oncogene Transcription Factor (AID 2282986). To be noted: HepG2 Attagene CIS-FACTORIAL Myb reporter transcription; actives raise or lower the signal. The procedure, abridged:
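Fluorescence signals from capillary electrophoresis of RT-PCR-amplified reporter cDNA give the read-out. Cells: HepG2 transfected with multiple cis-regulated reporter units. Exposure lasts 24 hours; DMSO defines baseline for gain or loss of signal.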

Assay [6] concerns the target Nuclear respiratory factor 1 (Homo sapiens) (UniProt Q16656). Description: ATG_NRF1_CIS: Attagene CIS-FACTORIAL HepG2 Assay for human Nuclear Respiratory Factor 1 (NRF1) Orphan Gene (AID 2282987). Particulars: HepG2 NRF1 cis-element reporter, Attagene multiplex; actives raise or lower the signal. The procedure, abridged: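 Transcriptional reporter readout, one component of a 52-endpoint multiplexed HepG2 panel. Exposure 24 h; mRNA detected via RT-PCR and fluorescent capillary electrophoresis; fitting in both directions against DMSO.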

Assay [7] in a line: ATG_NFI_CIS: Attagene CIS-FACTORIAL HepG2 Assay for human Nuclear Factor I (NFI) (AID 2282989). To be noted: HepG2 cis-regulatory reporter, NFI response element transcription; actives raise or lower the signal. The procedure, abridged:
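Multiplexed cis-reporter system in human HepG2 cells reports native TF activity as reporter mRNA induction 24 h post-dose. Fragments labelled with 6-FAM, HpaI-digested and resolved by capillary electrophoresis; activity fitted both directions versus DMSO.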

In assay [8] the target is Myc proto-oncogene protein (Homo sapiens) (UniProt P01106). As to the kind of experiment: ATG_Myc_CIS: Attagene CIS-FACTORIAL HepG2 Assay for human Myelocytomatosis (Myc) Proto-Oncogene Transcription Factor (AID 2282990). To be noted: HepG2, Attagene cis-reporter transcription factor activity; actives raise or lower the signal. The procedure, abridged: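 Transiently transfected HepG2 cells bearing cis-promoter reporter units for endogenous transcription factors; 24 h exposure. Reporter mRNA measured by RT-PCR, 6-FAM primer extension, HpaI cut and capillary electrophoresis; bidirectional fit relative to DMSO.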

Assay [9] in a line: ATG_NF_kB_CIS: Attagene CIS-FACTORIAL HepG2 Assay for human Nuclear Factor Kappa B (NF-kB) (AID 2282991). To be noted: HepG2 Attagene cis-factorial NF-kB reporter mRNA; actives raise or lower the signal. The procedure, abridged:
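HepG2, transient multi-reporter transfection, cis promoter elements (endogenous TFs). 24 h exposure. Total RNA → RT → PCR → 6-FAM label → HpaI → CE. Gain/loss vs DMSO.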

Assay [10] is described as follows: ATG_NRF2_ARE_CIS: Attagene CIS-FACTORIAL HepG2 Assay for human Nuclear Factor Erythroid 2 Related Factor 2 (NFR2) response to Antioxidant Response Elements (ARE) (AID 2282992).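 For AC50: reporter mRNA level measured by RT-PCR and capillary electrophoresis fluorescence.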 Particulars: HepG2 Attagene ARE/NRF2 reporter, transcription factor activity; actives raise or lower the signal. The procedure, abridged:
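Endogenous transcription factor activity in human liver HepG2 cells is tracked via a cis-element-driven reporter within a multiplexed set. mRNA induction is read by RT-PCR and capillary electrophoresis after 24 h, with DMSO as baseline.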

A short description of assay [11]: ATG_Oct_MLP_CIS: Attagene CIS-FACTORIAL HepG2 Assay for human Octamer-Binding Transcription Factor (Oct) (AID 2282993). Particulars: HepG2 Attagene cis-factorial Oct reporter, mRNA; actives raise or lower the signal. The procedure, abridged:
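After 24 h compound exposure, transfected HepG2 cells were lysed for total RNA; reporter-specific cDNA was PCR-amplified, fluorescently labelled and sized by capillary electrophoresis. Bidirectional curve fitting used DMSO as baseline.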

Assay [12] concerns the target Cellular tumor antigen p53 (Homo sapiens) (UniProt P04637). As to the kind of experiment: ATG_p53_CIS: Attagene CIS-FACTORIAL HepG2 Assay for human p53 Transcription Factor (AID 2282994). To be noted: HepG2 p53 cis-element reporter, Attagene mRNA; actives raise or lower the signal. The procedure, abridged: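 Steps: transfect HepG2 with multiplexed cis reporter constructs; dose chemicals 24 h; extract RNA, reverse-transcribe, PCR-amplify reporter sequences; FAM-label, HpaI-digest, resolve fragments by CE. Activity fitted both directions relative to DMSO.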

Assay [13] can be described thus: BSK_3C_TissueFactor: BioMAP Diversity Plus: 3C Assay for Tissue Factor Biomarker Activity (AID 2282997). To be noted: BioMAP 3C HUVEC, tissue factor biomarker readout; actives raise or lower the signal. The procedure, abridged: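 HUVEC, 3C system, 24 h post-dose; Tissue Factor by ELISA; bidirectional fit vs DMSO baseline.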
A short description of assay [14]: BSK_3C_uPAR: BioMAP Diversity Plus: 3C Assay for Urokinase-type plasminogen activator receptor (uPAR) Biomarker Activity (AID 2282998). To be noted: BioMAP 3C HUVEC, uPAR biomarker ELISA; actives raise or lower the signal. The procedure, abridged: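 Values derive from bidirectional curve fitting relative to DMSO, which served as baseline of activity. uPAR was measured by ELISA in human umbilical vein endothelial primary cultures 24 h after compound addition.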
(In general: In an ELISA, binding on a coated surface is turned into a signal by an enzyme label.)

A short description of assay [15]: BSK_3C_VCAM1: BioMAP Diversity Plus: 3C Assay for Vascular cell adhesion molecule 1 (VCAM1) Biomarker Activity (AID 2282999). Particulars: BioMAP 3C HUVEC, VCAM1 ELISA, cytokine-stimulated; actives raise or lower the signal. The procedure, abridged:
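HUVEC primary cells, 24 h compound exposure; VCAM-1 by ELISA; gain/loss of signal fitted bidirectionally vs DMSO baseline.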

Assay [16] concerns the target Hepatocyte nuclear factor 4-alpha (Homo sapiens) (UniProt P41235). As to the kind of experiment: ATG_HNF4a_TRANS: Attagene TRANS-FACTORIAL HepG2 Assay for human Hepatocyte Nuclear Factor 4 alpha (HNF4a) (AID 2282982; active = hit-call score of the fitted dose curve at least 0.9, where 1 is the maximum). To be noted: HepG2 HNF4a transactivation reporter, mRNA readout. The procedure, abridged: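 Endpoint reflects transcriptional activation of a GAL4-UAS reporter by an HNF4a-GAL4 chimera in transfected HepG2 cells, 24 h post-dosing. Fluorescence from RT-PCR products separated by capillary electrophoresis; DMSO baseline.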

The values below come from PubChem BioAssay (EPA / NIEHS).

The term AC50 denotes the concentration giving half of the maximal activity seen.

Molecules are shown by their SMILES. Inconclusive results are not listed. The source made the active and inactive calls. Rule for the calls, unless noted: active = hit-call score of the fitted dose curve at least 0.9, where 1 is the maximum; inactive = score below 0.9.

Sequence of Myc proto-oncogene protein (Homo sapiens) (P01106 whole entry, looked up): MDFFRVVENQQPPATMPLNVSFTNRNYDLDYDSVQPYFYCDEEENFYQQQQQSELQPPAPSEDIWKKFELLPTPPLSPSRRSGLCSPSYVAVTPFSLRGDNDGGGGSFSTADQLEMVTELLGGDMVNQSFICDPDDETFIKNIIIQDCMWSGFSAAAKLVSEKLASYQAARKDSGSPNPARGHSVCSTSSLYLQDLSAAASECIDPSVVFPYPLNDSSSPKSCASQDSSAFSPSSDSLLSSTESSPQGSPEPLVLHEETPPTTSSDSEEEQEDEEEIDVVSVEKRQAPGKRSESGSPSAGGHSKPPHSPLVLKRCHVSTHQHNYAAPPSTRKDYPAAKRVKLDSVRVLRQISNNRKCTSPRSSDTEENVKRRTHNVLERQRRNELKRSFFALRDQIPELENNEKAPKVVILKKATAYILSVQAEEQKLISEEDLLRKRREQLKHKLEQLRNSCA
Sequence of Hepatocyte nuclear factor 4-alpha (Homo sapiens) (P41235 whole entry, looked up, the tested form may be a part): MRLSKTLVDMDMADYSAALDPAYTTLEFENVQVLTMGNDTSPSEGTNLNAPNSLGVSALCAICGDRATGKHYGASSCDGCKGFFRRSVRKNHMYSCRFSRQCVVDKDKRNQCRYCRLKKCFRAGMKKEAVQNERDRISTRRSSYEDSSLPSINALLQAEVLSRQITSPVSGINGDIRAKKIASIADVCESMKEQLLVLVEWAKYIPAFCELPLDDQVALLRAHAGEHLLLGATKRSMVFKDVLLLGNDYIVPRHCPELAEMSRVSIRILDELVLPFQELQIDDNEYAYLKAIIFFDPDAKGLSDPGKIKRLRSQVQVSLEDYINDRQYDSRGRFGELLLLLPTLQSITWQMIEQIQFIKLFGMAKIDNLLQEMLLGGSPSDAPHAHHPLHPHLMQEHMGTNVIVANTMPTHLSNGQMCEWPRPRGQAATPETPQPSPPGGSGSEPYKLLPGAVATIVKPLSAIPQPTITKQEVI
Sequence of Nuclear receptor subfamily 4 group A member 2 (Homo sapiens) (P43354 whole entry, looked up): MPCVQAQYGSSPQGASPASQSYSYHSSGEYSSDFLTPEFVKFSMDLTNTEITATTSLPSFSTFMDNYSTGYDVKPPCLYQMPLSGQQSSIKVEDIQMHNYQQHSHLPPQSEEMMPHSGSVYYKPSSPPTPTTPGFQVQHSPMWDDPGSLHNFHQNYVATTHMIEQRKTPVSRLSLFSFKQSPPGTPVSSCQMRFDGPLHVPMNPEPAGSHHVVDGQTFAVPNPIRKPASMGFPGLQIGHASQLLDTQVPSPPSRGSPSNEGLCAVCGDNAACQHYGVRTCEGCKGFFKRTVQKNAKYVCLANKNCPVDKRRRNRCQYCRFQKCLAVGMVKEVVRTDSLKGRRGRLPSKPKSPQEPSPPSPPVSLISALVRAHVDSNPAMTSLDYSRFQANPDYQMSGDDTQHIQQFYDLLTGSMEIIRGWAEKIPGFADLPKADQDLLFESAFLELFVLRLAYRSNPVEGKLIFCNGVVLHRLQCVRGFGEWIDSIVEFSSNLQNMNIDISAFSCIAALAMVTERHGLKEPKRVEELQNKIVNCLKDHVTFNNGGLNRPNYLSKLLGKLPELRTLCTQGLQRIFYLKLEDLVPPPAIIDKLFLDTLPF
Sequence of Nuclear respiratory factor 1 (Homo sapiens) (Q16656 whole entry, looked up): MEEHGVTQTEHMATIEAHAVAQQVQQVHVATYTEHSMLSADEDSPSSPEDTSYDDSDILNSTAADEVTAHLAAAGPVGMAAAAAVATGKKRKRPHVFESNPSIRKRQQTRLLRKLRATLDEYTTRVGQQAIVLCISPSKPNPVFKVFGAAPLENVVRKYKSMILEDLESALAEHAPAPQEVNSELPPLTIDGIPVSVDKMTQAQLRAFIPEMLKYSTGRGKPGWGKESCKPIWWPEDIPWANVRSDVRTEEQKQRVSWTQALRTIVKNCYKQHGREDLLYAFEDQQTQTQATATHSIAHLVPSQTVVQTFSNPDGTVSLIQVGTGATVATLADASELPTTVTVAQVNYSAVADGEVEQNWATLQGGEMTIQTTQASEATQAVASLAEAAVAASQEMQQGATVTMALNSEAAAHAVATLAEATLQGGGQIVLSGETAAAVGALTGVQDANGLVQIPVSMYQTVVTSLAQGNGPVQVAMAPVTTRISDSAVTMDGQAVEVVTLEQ
Sequence of Transcriptional activator Myb (Homo sapiens) (P10242 whole entry, looked up): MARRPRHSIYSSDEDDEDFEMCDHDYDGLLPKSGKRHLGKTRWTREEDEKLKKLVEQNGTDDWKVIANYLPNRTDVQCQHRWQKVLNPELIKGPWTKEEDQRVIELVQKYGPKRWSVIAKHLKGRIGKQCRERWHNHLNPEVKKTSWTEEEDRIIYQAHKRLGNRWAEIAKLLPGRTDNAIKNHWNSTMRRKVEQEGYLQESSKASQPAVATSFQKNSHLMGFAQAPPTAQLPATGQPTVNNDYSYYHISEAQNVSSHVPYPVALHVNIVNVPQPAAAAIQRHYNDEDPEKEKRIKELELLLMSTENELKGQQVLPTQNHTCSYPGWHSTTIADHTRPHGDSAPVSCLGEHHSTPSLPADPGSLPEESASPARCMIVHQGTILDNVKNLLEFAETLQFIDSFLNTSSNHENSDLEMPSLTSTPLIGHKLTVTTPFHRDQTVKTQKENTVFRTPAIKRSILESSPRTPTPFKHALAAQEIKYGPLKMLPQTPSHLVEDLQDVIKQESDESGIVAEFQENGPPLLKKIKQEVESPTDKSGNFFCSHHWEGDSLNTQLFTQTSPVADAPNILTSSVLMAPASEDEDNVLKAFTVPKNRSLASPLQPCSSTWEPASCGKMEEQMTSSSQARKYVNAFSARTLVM
Sequence of Cellular tumor antigen p53 (Homo sapiens) (P04637 whole entry, looked up, the tested form may be a part): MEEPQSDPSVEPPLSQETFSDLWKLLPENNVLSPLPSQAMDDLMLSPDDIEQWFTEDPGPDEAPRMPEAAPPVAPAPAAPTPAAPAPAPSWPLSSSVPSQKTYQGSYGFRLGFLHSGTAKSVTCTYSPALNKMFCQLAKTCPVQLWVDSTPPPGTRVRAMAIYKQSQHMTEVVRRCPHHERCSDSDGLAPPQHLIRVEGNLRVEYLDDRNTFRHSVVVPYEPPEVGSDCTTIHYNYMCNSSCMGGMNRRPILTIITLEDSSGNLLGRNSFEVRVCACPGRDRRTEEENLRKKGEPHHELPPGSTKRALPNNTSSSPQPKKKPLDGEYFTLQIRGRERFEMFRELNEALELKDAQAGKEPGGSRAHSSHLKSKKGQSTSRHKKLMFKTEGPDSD
Sequence of Oxysterols receptor LXR-beta (Homo sapiens) (P55055 whole entry, looked up, the tested form may be a part): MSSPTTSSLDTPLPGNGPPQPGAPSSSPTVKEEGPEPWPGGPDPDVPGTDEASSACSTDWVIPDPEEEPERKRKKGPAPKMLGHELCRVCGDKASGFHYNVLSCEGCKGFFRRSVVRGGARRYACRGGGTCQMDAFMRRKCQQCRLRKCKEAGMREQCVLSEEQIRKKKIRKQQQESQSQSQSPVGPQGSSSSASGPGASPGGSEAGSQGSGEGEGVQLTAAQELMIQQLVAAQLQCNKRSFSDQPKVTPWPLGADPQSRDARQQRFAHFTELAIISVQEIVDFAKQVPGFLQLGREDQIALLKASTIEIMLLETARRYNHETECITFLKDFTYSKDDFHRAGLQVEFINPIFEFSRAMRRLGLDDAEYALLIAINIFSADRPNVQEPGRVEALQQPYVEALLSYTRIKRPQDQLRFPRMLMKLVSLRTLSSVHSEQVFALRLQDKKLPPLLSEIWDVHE

Regarding `CCCCCCCCCCCCOCCOS(=O)(=O)O`, the result in [1], in assay [2], in assay [3], in assay [4], in assay [5] and in [6] was inactive. Moreover, the result in [7], in assay [8], in [9], in assay [10], in [11] and in [12] was inactive.

Regarding `NCCN1CCNCC1`, the outcome in [1], in assay [2], in assay [3], in assay [4], in assay [5] and in [6] was inactive. Besides, the call in assay [7], in assay [8], in assay [9], in assay [10], in [11] and in assay [12] was inactive.

As for `[Na+]`, the compound was classed as inactive in assay [4], in assay [5], in [6], in assay [7], in [8] and in assay [9]. The call in [10], in [11] and in assay [12] was inactive.

As to `O=C(O)c1ccco1`, the compound was classed as inactive in [3], in assay [5], in [6], in assay [7], in assay [8] and in assay [10]. In addition, the outcome in assay [11] and in assay [12] was inactive.

Consider `CCCCCCCCCCCCS`, for which the result in assay [5], in assay [6], in assay [7], in [8], in assay [9] and in [11] was inactive. The compound was called inactive in assay [12]. For the same compound, the AC50 is 26.4 µM (active) in assay [10], 30.7 µM (active) in assay [13], 26.4 µM (active) in assay [14] and 20 µM (active) in [15].

Take `Nc1ccn([C@H]2CC[C@@H](CO)O2)c(=O)n1`: the compound was classed as inactive in [16], in assay [2], in assay [5], in assay [6], in assay [7] and in [8]. For the same compound, the call in assay [9], in [10], in assay [11] and in assay [12] was inactive.

Regarding `CCCCCCCOC(C)=O`, the result in [2], in assay [3], in assay [4], in [5], in assay [6] and in assay [7] was inactive. Further, the compound was classed as inactive in assay [8], in assay [10], in assay [11] and in [12].

Take `CCCCCCCCCCO[C@@H]1O[C@H](CO)[C@@H](O)[C@H](O)[C@H]1O`: the outcome in assay [4], in [5], in assay [6], in [7], in [8] and in [11] was inactive. In addition, the AC50 in assay [10] is 100 µM (active).

Regarding `C=CCCCCCCCCC(=O)OCC`, the outcome in [2], in [3], in assay [4], in [5], in assay [6] and in assay [7] was inactive. The compound was classed as inactive in [8], in assay [11] and in assay [12]. Further, the AC50 in assay [10] is 61.7 µM (active).

For the compound `O=C(O)c1cccc(Cl)n1`, the result in assay [16], in [3], in assay [5], in assay [6], in assay [7] and in assay [8] was inactive. For the same compound, the compound was classed as inactive in assay [9], in assay [10], in assay [11] and in assay [12].

For the compound `C=C(C)C(=O)OCCN(C)C`, the compound was classed as inactive in assay [16], in assay [4], in assay [5], in [6], in [7] and in [8]. Besides, the compound was called inactive in assay [10], in assay [11] and in assay [12].
